# Results as given in PubChem BioAssay (NCI).
# The panel holds about 79,000 compounds, 15% with a hit somewhere; the sample as a whole holds those more often. Values without a mark were called inactive. Cut-off read from the data, not from the text of the source: active = growth inhibition above about 70%; inactive = the rest. Where a SMILES comes first, the peptide text is derived from it. The star is where a group is joined. Boc = CC(C)(C)OC(=O)*; OBn = c1ccc(CO*)cc1
# Test: NCI Yeast Anticancer Drug Screen. Data for the cln2 rad14 strain (AID 165);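 note: 0% = growth equal to vehicle treated cultures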
# Conditions: S. cerevisiae cln2 rad14 strain, at 50.0 µM, hits give high values
# Method in brief: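 Yeast strain cln2 rad14, bearing defects in cell cycle control and DNA repair, serves as the test system; values reflect growth inhibition compared with vehicle.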
row,Structure (SMILES),growth inhibition [%]
1,CCCCCCCCCCCCSSC(=S)OC(C)C,16.9
2,CN1CCCN(C)CCCN(C)CCCN(C)CCC1,-4.65
3,CC(C)CC(NC(=O)OC(C)(C)C)C(=O)NC(CC(=O)OCc1ccccc1)C(=O)OCc1ccccc1 (stereo not drawn) (Boc-Leu-Asp(OBn)-OBn; configuration not given here),2.2
4,CCOc1ccc(OCC)c(NC(=O)OC(C)C)c1,-27.5
5,O=Cc1ccc(N2OC(c3ccc([N+](=O)[O-])cc3)C(c3ccc([N+](=O)[O-])cc3)C2c2ccc([N+](=O)[O-])cc2)cc1 (stereo not given),25.4
6,CC(=O)OC(C)(C)c1ccc2c(c1)C(=O)C[C@@H]1[C@](C)(C#N)CCC[C@]21C,-5.35
7,O=c1c(-c2ccccc2)c(O)on1/C=C1/C=CC=N1,3.8
8,CCOC(=O)NCC(=O)NCC(=O)NCC(N)=O,-9.65
9,NCCN(CCN)/[N+]([O-])=N/O,-1
10,O=S(=O)(Nc1cccc(C(F)(F)F)c1)c1ccc(F)cc1,12.9
11,CC(O)(CNS(=O)(=O)c1ccccc1)c1ccccc1 (stereo not given),-36.9
12,COC(=O)C1C2C=CC(C2)C1C(=O)OC (stereo not given),-27.9
13,O=C1OC(=O)C(c2ccccc2)=C1c1ccccc1,-10.8
14,c1ccc2c(c1)NC1C3(CCC4CCCCC241)SCCS3 (stereo not given),8.8
15,Cc1cc(C)c(NC(=O)c2c(Cl)c(Cl)c(Cl)c(Cl)c2C(=O)O)c(C)c1,-51.3
